Records with an inconclusive call do not appear. Active and inactive are the calls of the source. Unless noted, calls follow the shape of the dose curve; as a rule, active = well fitted curve in the direction sought with a large enough effect in the repeat runs; inconclusive = weak or mixed curves; inactive = no such curve, though single readings can be large; an effect the other way counts as inactive or inconclusive.
Tests used:
[1] = qHTS assay to identify small molecule antagonists of the retinoid acid receptor (RAR) signaling pathway - cell viability counter screen (AID 1159551); also: nearly all actives have a fitted effect of over 35% in size
Method in brief: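 Seed C3RL4 cells; next day add compound, then retinol to 1 uM final; incubate 6 h at 37 C; add CellTiter-Glo; read luminescence after 30 min at RT.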

[2] = qHTS assay to identify small molecule antagonists of the retinoic acid receptor (RAR) signaling pathway (AID 1159552; also: nearly all actives have a fitted effect of over 50% in size)
Method in brief: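 Retinol signaling pathway inhibitors screened in C3RL4 RARE-luciferase reporter cells seeded overnight at 37 C, then compounds added with 1 uM (final) retinol as pathway substrate. After 6 hr at 37 C, luciferase luminescence read after 30 min at room temperature.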

[3] = qHTS assay to identify small molecule antagonists of the estrogen related receptor (ERR) signaling pathway from Tox21 library - cell viability counter screen (AID 1224834); also: nearly all actives have a fitted effect of over 30% in size
Method in brief: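 CellTiter-Fluor fluorescence measured; ERR cells; 17.5 h compound incubation at 37 C; 30 min reagent step.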

[4] = target: Luciferin 4-monooxygenase (Photinus pyralis) (UniProt P08659); experiment: qHTS assay to identify small molecule inhibitors of firefly luciferase (AID 1224835); also: series mostly up to about 120 µM; nearly all actives have a fitted effect of over 25% in size
Method in brief: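 Inhibition of purified Photinus luciferase is measured by luminescence. Substrate levels (D-luciferin, ATP) sit at their KM values. Each compound is tested in a concentration series.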

[5] = qHTS assay to identify small molecule agonists of the constitutive androstane receptor (CAR) signaling pathway - cell viability counter screen (AID 1224836); also: series mostly up to about 92 µM; nearly all actives have a fitted effect of over 45% in size
Method in brief: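 HepG2 cells stably carrying hCAR and a CYP2B6-2.2kb reporter; 15-concentration compounds plus PK11195 (final 0.75 uM), 23 hr at 37 C/5% CO2. Viability read by CellTiter-Fluor fluorescence.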

[6] = qHTS assay to identify small molecule antagonists of the constitutive androstane receptor (CAR) signaling pathway - cell viability counter screen (AID 1224837); also: series mostly up to about 92 µM; nearly all actives have a fitted effect of over 45% in size
Method in brief: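 Using CellTiter-Fluor, viability is scored in HepG2 cells stably carrying hCAR and a 2.2kb CYP2B6 reporter after 23 hr compound exposure across 15 concentrations, with CITCO present at 50 nM.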

[7] = qHTS assay to identify small molecule antagonists of the estrogen related receptor signaling pathway with the pleiotropic PPARgamma coactivator (PGC) from Tox21 10K library - cell viability counter screen (AID 1224840; active = well fitted cell-killing curve with a large enough effect in the repeat runs, not every such curve was filed as active; also: nearly all actives have a fitted effect of over 40% in size)
Method in brief: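 Here the PGC/ERR cells serve as a cytotoxicity control: they are exposed to compounds for 17.5 hours at 37 C, and live-cell signal is quantified using CellTiter-Fluor fluorescence.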

[8] = target: Thyrotropin receptor (Homo sapiens) (UniProt P16473); experiment: qHTS assay to identify small molecule agonists of the thyroid stimulating hormone receptor (TSHR) signaling pathway (AID 1224843; calls by dose curve; also: nearly all actives have a fitted effect of over 45% in size)
Method in brief: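 Screening of the Tox21 10K collection used HEK293 cells engineered with TSHR at 800 cells per well. After a 30-min room-temperature compound exposure, HTRF cAMP reagents were added and fluorescence recorded 1 h later.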

[9] = qHTS assay to identify small molecule agonists of the hypoxia (HIF-1) signaling pathway - cell viability counter screen (AID 1224844; calls by dose curve; also: nearly all actives have a fitted effect of over 50% in size)
Method in brief: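 Multiplexed with the HRE beta-lactamase assay, this viability read used CellTiter-Glo luminescence (30 min, RT) on HRE-bla ME-180 cells treated 17 hrs with compounds in 0.5% dialyzed FBS medium.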

[10] = qHTS assay to identify small molecule agonists of H2AX (AID 1224845; active = well fitted activation curve with a large enough effect in the signal ratio in the repeat runs, not every such curve was filed as active; the % refers to the signal ratio)
Method in brief: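 Phospho-H2AX Ser139 measured by HTRF (ex 320 nm; em 665 and 620 nm) after 24 hr antibody incubation. Compounds, 15 concentrations, 0.76% DMSO, were applied to CHO-K1 cells for 3hr at 37C before lysis.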

[11] = qHTS assay to identify small molecule agonists of the retinoic acid receptor (RAR) signaling pathway (AID 1159553)
Method in brief: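 Activation of retinol signaling was monitored via a RARE luciferase reporter in C3RL4 cells. After 6 hr compound treatment at 37 C, detection reagent was added for 30 min at room temperature before luminescence reading.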

[12] = target: Nuclear receptor subfamily 1 group I member 3 (Homo sapiens) (UniProt Q14994); experiment: qHTS assay to identify small molecule antagonists of the constitutive androstane receptor (CAR) signaling pathway (AID 1224838);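 also: HepG2 cells stably expressing hCAR with CYP2B6 luciferase reporter stimulated by CITCO; nearly all actives have a fitted effect of over 40% in size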
Method in brief: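 Reporter luminescence was quantified after 24 h exposure of hCAR/CYP2B6-2.2kb double-stable HepG2 cells to compounds at 15 concentrations in the presence of 50 nM CITCO final.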

[13] = target: Nuclear receptor subfamily 1 group I member 3 (Homo sapiens) (UniProt Q14994); experiment: qHTS assay to identify small molecule agonists of the constitutive androstane receptor (CAR) signaling pathway (AID 1224839);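 also: HepG2 cells stably carrying human CAR and a CYP2B6 luciferase reporter; series mostly up to about 92 µM; nearly all actives have a fitted effect of over 15% in size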
Method in brief: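 HepG2 cells stably co-transfected with hCAR and a CYP2B6-2.2kb luciferase reporter; compounds at 15 concentrations with 0.75 uM PK11195 present. After 24 hr at 37 C, luciferase read by ONE-Glo luminescence.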

[14] = qHTS assay to identify small molecule antagonists of the estrogen related receptor (ERR) signaling pathway - cell viability counter screen (AID 1224818);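 also: series mostly up to about 46 µM; viability measured after 17.5 h of compound exposure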
Method in brief: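 In the same ERR cell assay, compound-treated wells (17.5 h, 37 C) were multiplexed with a fluorogenic viability reagent, CellTiter-Fluor, read after 30 min to flag cytotoxic substances.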

[15] = qHTS assay to identify small molecule agonists of the estrogen related receptor signaling pathway with the pleiotropic PPARgamma coactivator (PGC) from Tox21 10K library (AID 1224842); also: nearly all actives have a fitted effect of over 15% in size
Method in brief: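 Luminescence from One-Glo (30 min, room temperature) measured after PGC/ERR cells had 18 h at 37 C with pinned compound (23 nL in DMSO). Cells had been seeded at 2,000 per well and pre-incubated 6 h.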

[16] = qHTS assay to identify small molecule antagonists of the estrogen related receptor signaling pathway with the pleiotropic PPARgamma coactivator (PGC) from Tox21 10K library (AID 1224841; call rule not given here; also: series mostly up to about 92 µM; actives are mostly falling curves and most rising ones were filed inactive; nearly all actives have a fitted effect of over 50% in size)
Method in brief: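 Each well held 2,000 PGC/ERR cells, pre-incubated six hours (37 C, 5% CO2). Test substances in DMSO were added by pin tool and left for 18 h at 37 C before luciferase detection by One-Glo.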

Measured: Potency

Chain of Nuclear receptor subfamily 1 group I member 3 (Homo sapiens) (Q14994 whole entry, looked up): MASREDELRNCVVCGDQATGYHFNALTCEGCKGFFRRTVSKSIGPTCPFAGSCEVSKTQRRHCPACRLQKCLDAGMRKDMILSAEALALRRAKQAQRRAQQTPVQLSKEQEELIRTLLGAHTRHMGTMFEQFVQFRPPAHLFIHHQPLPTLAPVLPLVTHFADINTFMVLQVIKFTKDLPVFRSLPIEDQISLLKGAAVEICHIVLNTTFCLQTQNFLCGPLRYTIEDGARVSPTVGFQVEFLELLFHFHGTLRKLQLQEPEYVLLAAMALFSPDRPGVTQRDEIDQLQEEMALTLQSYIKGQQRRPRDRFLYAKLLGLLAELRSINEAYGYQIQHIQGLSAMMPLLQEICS
Chain of Luciferin 4-monooxygenase (Photinus pyralis) (P08659 whole entry, looked up): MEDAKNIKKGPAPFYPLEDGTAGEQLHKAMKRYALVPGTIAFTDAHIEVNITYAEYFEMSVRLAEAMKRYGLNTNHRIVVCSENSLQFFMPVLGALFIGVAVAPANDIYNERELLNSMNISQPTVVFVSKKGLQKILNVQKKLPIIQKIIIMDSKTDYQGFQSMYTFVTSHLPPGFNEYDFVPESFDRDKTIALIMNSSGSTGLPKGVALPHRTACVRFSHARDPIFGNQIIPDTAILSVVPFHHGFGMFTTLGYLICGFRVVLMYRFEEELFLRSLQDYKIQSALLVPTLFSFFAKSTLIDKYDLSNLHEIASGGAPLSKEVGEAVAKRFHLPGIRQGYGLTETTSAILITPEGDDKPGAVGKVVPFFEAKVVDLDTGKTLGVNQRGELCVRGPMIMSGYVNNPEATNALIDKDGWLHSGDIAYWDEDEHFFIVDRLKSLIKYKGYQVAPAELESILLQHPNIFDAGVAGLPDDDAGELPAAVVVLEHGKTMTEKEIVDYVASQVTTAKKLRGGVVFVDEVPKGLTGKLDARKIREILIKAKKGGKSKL
Chain of Thyrotropin receptor (Homo sapiens) (P16473 whole entry, looked up): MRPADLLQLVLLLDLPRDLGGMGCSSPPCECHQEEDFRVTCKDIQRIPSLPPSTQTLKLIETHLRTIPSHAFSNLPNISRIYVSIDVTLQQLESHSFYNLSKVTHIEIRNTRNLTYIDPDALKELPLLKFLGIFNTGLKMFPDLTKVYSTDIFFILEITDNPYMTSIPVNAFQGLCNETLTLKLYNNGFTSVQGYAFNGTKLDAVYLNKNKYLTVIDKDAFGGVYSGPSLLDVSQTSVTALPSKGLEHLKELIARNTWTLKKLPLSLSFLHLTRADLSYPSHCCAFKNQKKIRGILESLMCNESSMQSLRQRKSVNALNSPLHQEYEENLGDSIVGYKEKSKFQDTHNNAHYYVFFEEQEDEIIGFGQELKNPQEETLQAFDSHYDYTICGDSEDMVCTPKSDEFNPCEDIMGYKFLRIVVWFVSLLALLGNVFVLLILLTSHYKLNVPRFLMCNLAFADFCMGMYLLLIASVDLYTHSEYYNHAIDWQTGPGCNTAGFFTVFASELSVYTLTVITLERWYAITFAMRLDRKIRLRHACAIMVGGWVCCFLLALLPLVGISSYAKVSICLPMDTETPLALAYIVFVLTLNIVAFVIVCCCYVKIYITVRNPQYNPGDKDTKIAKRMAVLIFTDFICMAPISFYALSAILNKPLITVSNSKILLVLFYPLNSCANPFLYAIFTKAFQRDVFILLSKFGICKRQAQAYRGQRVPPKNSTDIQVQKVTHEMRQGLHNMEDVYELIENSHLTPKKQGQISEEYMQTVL

CCCCCCCC1CCCC1=O (stereo not given)
inactive: [1] | [2] | [3] | [4] | [5] | [6] | [7] | [8] | [9] | [10]

CC(C(=O)O)c1cccc(Oc2ccccc2)c1 (stereo not given)
inactive: [1] | [11] | [3] | [4] | [5] | [6] | [12] | [13] | [7] | [9] | [10]

CC(C)CCCO
inactive: [1] | [11] | [3] | [4] | [5] | [6] | [7] | [8] | [9] | [10]

NO
inactive: [1] | [11] | [14] | [3] | [5] | [6] | [8] | [9] | [10]

CC1OC1C1CCC2(C)OC2C1 (stereo not given)
inactive: [1] | [2] | [3] | [5] | [6] | [12] | [13] | [8] | [9] | [10]

C=C(C)C(=O)OCC1CCCO1 (stereo not given)
inactive: [1] | [2] | [3] | [5] | [6] | [12] | [13] | [9] | [10]

CCCCOCCOC(=O)COc1cc(Cl)c(Cl)cc1Cl
inactive: [1] | [2] | [3] | [5] | [6] | [12] | [13] | [7] | [8] | [9] | [10]

C[N+]12CCC(CC1)C(OC(=O)C(O)(c1ccccc1)c1ccccc1)C2 (stereo not given)
inactive: [1] | [11] | [3] | [5] | [6] | [12] | [13] | [7] | [15] | [8] | [10]

O=C(O)c1cc(C(=O)O)cc(C(=O)O)c1
inactive: [1] | [11] | [3] | [5] | [6] | [12] | [13] | [7] | [8] | [9] | [10]

NCCCC(N)(C(=O)O)C(F)F (stereo not given)
inactive: [1] | [11] | [14] | [3] | [4] | [5] | [6] | [7] | [8] | [9] | [10]

Cc1ncc(COP(=O)(O)O)c(C=O)c1O
inactive: [1] | [11] | [3] | [4] | [5] | [6] | [12] | [13] | [7] | [8] | [9] | [10]

CCN1C=CN(C)C1C (stereo not given)
inactive: [1] | [11] | [3] | [5] | [6] | [7] | [15] | [8] | [9] | [10]

CCCc1nn(C)c2c(=O)[nH]c(-c3cc(S(=O)(=O)N4CCN(C)CC4)ccc3OCC)nc12
inactive: [1] | [11] | [14] | [3] | [4] | [5] | [6] | [12] | [13] | [7] | [8] | [9]

C[N+]1(C)CCCC(OC(=O)C(O)(c2ccccc2)c2ccccc2)C1 (stereo not given)
inactive: [1] | [11] | [3] | [4] | [5] | [6] | [7] | [9] | [10]

COCCOCC(OC)OC
inactive: [1] | [3] | [4] | [5] | [6] | [12] | [13] | [7] | [16] | [15] | [8] | [9] | [10]

O=C(O)Cc1csc(-c2ccc(Cl)cc2)n1
inactive: [1] | [3] | [4] | [5] | [6] | [12] | [13] | [7] | [8] | [9] | [10]

C=CCCCCCCCCC(=O)OCC
inactive: [1] | [3] | [4] | [5] | [6] | [12] | [13] | [7] | [16] | [15] | [8] | [9] | [10]

[K+]
inactive: [1] | [3] | [4] | [5] | [6] | [12] | [13] | [7] | [8] | [9] | [10]

COc1cccc(OC)c1C(=O)N[C@@H]1C(=O)N2[C@@H]1SC(C)(C)[C@@H]2C(=O)O
inactive: [1] | [3] | [4] | [5] | [6] | [12] | [13] | [7] | [8] | [9] | [10]

COc1ccnc(CS(=O)c2nc3cc(OC(F)F)ccc3[nH]2)c1OC (stereo not given)
inactive: [1] | [3] | [4] | [5] | [6] | [12] | [13] | [7] | [8] | [9] | [10]

CCOC(=O)OC(C)OC1=C(C(=O)Nc2ccccn2)N(C)S(=O)(=O)c2ccccc21 (stereo not given)
inactive: [1] | [3] | [4] | [5] | [6] | [12] | [13] | [7] | [16] | [15] | [8] | [9] | [10]

CC(C)C1CCC(O)CC1 (stereo not given)
inactive: [1] | [3] | [4] | [5] | [6] | [12] | [13] | [7] | [8] | [9] | [10]
